From ChEMBL document CHEMBL2218924, “A broad activity screen in support of a chemogenomic map for kinase signalling research and drug discovery” (Biochem J, 2013)

What was measured:
[1] = target: T1, Tyrosine-protein kinase Tec (Homo sapiens) (UniProt P42680); details: at 1 µM
T1 sequence (whole entry): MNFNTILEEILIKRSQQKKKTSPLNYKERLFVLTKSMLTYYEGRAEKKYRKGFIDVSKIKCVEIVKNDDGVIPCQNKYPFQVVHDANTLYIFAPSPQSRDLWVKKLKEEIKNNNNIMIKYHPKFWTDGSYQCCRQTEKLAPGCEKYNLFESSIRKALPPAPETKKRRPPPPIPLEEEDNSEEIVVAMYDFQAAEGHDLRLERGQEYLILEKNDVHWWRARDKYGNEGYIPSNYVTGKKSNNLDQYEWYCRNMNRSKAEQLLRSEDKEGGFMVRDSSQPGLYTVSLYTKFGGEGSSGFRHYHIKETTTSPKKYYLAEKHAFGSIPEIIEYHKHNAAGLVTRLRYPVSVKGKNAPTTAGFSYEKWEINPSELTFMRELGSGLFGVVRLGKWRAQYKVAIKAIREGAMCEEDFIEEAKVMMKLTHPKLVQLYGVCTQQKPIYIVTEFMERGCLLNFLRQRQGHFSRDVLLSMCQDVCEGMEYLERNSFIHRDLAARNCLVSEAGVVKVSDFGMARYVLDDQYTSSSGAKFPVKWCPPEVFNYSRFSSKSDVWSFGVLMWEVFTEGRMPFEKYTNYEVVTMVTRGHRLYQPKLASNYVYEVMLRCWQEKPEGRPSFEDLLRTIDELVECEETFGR

[2] = target: T1, Tyrosine-protein kinase Tec (Homo sapiens); details: at 10 µM
[3] = target: Angiopoietin-1 receptor (Homo sapiens) (UniProt Q02763); details: at 1 µM
[4] = target: Angiopoietin-1 receptor (Homo sapiens) (UniProt Q02763); details: at 10 µM
[5] = target: High affinity nerve growth factor receptor (Homo sapiens) (UniProt P04629); details: at 1 µM
[6] = target: High affinity nerve growth factor receptor (Homo sapiens) (UniProt P04629); details: at 10 µM
[7] = target: BDNF/NT-3 growth factors receptor (Homo sapiens) (UniProt Q16620); details: at 1 µM
[8] = target: BDNF/NT-3 growth factors receptor (Homo sapiens) (UniProt Q16620); details: at 10 µM
[9] = target: T2, Tyrosine-protein kinase TXK (Homo sapiens) (UniProt P42681); details: at 1 µM
T2 sequence (whole entry): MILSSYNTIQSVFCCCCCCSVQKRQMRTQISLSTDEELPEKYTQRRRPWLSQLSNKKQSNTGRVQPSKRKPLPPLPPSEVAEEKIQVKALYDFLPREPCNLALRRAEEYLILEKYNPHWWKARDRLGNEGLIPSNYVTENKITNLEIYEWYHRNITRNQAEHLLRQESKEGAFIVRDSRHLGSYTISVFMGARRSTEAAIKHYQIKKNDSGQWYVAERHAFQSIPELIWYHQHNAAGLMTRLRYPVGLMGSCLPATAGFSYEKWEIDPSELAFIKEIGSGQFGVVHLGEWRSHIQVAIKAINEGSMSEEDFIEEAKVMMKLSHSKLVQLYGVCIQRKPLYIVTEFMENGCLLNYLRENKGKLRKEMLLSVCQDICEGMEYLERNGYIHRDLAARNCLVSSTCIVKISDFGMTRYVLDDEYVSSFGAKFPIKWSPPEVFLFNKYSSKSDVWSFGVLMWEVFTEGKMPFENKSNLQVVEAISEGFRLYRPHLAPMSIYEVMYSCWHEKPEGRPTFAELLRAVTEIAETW

[10] = target: T2, Tyrosine-protein kinase TXK (Homo sapiens); details: at 10 µM
[11] = target: T3, Serine/threonine-protein kinase ULK2 (Homo sapiens) (UniProt Q8IYT8); details: at 1 µM
T3 sequence (whole entry): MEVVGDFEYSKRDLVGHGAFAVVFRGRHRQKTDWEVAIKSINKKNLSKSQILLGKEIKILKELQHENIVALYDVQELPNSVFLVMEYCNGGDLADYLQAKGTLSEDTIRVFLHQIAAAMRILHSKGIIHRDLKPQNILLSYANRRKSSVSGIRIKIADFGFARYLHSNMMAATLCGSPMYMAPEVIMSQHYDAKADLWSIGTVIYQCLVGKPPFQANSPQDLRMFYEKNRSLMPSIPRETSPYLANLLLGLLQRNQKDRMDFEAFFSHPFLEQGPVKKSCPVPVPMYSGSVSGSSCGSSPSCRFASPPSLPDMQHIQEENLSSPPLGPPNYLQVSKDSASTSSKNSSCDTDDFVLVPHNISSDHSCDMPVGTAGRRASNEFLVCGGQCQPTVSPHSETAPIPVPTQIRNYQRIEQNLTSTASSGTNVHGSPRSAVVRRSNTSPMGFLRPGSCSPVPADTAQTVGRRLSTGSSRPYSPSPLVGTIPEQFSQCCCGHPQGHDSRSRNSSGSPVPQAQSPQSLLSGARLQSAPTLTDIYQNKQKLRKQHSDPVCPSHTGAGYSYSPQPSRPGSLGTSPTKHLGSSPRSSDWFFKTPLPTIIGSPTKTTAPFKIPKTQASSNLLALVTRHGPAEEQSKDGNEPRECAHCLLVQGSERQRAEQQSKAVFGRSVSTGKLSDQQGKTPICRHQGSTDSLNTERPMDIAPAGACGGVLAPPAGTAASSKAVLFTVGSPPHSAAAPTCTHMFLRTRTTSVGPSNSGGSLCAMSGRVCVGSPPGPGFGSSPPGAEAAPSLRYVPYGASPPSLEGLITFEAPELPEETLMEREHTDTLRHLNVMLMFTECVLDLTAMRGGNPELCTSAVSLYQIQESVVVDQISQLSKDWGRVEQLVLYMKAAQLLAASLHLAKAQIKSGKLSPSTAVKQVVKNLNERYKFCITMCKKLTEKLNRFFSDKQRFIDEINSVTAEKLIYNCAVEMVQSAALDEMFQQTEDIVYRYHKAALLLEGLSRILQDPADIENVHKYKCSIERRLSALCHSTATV

[12] = target: T3, Serine/threonine-protein kinase ULK2 (Homo sapiens); details: at 10 µM
[13] = target: T4, Serine/threonine-protein kinase ULK3 (Homo sapiens) (UniProt Q6PHR2); details: at 1 µM
T4 sequence (whole entry): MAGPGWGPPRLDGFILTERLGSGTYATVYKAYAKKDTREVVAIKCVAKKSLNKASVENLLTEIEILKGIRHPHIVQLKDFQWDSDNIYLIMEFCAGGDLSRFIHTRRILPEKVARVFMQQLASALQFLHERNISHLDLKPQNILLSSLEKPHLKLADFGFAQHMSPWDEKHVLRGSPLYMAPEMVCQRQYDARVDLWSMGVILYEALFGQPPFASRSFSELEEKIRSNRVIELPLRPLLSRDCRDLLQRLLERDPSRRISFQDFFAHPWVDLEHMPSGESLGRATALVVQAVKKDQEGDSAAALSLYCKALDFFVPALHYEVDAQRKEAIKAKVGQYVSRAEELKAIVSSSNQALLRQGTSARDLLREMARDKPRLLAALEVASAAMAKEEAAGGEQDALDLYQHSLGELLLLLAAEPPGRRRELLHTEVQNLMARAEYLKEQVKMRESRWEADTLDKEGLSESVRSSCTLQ

[14] = target: T4, Serine/threonine-protein kinase ULK3 (Homo sapiens); details: at 10 µM
[15] = target: Serine/threonine-protein kinase VRK2 (Homo sapiens) (UniProt Q86Y07); details: at 1 µM
Serine/threonine-protein kinase VRK2 (Homo sapiens), sequence (Q86Y07 whole entry): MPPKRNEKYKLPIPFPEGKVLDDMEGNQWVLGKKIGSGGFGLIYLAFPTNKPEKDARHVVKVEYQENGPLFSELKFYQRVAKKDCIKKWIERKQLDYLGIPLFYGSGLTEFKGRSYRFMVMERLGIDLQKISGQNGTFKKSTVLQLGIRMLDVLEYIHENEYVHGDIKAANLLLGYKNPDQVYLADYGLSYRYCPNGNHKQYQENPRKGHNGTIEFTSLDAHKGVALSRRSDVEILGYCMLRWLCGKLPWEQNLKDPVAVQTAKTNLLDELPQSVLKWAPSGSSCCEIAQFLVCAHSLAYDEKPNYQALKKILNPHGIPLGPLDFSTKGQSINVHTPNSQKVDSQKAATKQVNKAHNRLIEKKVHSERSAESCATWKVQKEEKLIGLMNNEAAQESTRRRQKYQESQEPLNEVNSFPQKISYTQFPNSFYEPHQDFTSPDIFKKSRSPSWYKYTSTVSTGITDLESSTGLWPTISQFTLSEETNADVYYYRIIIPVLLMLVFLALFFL

[16] = target: Serine/threonine-protein kinase VRK2 (Homo sapiens) (UniProt Q86Y07); details: at 10 µM
[17] = target: Serine/threonine-protein kinase WNK2 (Homo sapiens) (UniProt Q9Y3S1); details: at 1 µM
Serine/threonine-protein kinase WNK2 (Homo sapiens), sequence (Q9Y3S1 whole entry): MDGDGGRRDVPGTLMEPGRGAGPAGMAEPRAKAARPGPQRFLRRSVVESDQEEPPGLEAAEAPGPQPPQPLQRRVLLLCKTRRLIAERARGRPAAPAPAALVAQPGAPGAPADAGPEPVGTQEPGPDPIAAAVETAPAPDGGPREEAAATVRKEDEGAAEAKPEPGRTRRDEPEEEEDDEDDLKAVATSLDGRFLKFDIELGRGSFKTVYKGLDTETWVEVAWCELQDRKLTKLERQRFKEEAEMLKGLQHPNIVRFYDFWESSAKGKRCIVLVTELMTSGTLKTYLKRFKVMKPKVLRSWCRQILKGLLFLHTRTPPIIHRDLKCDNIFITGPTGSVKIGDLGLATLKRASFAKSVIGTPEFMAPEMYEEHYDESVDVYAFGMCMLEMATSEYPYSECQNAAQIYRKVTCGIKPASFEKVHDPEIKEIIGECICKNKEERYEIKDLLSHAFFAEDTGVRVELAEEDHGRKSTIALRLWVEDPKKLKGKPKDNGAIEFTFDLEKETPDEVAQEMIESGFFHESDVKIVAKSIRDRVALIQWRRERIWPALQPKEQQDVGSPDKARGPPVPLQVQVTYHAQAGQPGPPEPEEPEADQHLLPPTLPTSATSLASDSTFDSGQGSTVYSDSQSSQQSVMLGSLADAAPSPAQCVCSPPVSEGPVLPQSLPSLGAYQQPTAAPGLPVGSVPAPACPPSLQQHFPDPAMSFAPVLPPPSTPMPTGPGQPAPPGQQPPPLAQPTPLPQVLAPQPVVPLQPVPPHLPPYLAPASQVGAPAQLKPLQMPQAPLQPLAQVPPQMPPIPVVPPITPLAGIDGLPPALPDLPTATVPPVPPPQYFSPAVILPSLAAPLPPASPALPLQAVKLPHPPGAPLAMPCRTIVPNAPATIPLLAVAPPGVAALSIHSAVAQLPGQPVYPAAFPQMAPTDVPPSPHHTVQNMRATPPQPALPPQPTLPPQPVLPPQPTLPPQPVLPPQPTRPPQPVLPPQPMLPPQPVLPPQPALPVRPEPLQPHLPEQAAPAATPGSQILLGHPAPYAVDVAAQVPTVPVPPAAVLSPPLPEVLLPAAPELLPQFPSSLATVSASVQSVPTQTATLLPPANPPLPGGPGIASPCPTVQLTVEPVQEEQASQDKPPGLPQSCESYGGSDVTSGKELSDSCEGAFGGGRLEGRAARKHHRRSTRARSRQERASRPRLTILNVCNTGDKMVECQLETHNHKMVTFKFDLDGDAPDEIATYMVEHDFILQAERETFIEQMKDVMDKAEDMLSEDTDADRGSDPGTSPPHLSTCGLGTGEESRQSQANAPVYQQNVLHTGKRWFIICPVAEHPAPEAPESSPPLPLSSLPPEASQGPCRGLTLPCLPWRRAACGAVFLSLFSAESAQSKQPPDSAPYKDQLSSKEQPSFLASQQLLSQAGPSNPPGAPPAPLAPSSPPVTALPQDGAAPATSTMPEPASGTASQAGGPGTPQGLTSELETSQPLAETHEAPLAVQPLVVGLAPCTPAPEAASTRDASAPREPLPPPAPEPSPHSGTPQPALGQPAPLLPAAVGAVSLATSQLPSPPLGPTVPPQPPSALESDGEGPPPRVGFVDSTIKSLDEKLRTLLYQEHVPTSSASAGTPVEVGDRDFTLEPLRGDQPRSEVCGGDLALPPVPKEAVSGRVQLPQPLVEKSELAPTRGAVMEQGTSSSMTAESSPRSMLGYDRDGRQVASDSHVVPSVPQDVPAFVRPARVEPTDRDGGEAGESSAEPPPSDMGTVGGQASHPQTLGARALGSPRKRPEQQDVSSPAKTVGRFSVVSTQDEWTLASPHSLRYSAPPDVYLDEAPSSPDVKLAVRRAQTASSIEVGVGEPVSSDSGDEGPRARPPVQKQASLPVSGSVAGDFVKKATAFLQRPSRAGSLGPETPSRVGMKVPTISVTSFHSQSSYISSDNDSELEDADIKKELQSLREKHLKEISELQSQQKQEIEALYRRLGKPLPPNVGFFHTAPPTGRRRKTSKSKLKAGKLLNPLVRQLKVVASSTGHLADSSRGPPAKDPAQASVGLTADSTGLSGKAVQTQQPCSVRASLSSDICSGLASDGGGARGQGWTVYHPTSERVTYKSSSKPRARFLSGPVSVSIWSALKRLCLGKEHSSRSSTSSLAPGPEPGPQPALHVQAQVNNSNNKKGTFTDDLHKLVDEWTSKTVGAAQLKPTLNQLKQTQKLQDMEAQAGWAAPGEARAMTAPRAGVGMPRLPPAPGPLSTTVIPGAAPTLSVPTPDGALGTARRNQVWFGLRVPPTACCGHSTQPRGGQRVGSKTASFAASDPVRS

[18] = target: Serine/threonine-protein kinase WNK2 (Homo sapiens) (UniProt Q9Y3S1); details: at 10 µM
[19] = target: Serine/threonine-protein kinase WNK3 (Homo sapiens) (UniProt Q9BYP7); details: at 1 µM
Serine/threonine-protein kinase WNK3 (Homo sapiens), sequence (Q9BYP7 whole entry): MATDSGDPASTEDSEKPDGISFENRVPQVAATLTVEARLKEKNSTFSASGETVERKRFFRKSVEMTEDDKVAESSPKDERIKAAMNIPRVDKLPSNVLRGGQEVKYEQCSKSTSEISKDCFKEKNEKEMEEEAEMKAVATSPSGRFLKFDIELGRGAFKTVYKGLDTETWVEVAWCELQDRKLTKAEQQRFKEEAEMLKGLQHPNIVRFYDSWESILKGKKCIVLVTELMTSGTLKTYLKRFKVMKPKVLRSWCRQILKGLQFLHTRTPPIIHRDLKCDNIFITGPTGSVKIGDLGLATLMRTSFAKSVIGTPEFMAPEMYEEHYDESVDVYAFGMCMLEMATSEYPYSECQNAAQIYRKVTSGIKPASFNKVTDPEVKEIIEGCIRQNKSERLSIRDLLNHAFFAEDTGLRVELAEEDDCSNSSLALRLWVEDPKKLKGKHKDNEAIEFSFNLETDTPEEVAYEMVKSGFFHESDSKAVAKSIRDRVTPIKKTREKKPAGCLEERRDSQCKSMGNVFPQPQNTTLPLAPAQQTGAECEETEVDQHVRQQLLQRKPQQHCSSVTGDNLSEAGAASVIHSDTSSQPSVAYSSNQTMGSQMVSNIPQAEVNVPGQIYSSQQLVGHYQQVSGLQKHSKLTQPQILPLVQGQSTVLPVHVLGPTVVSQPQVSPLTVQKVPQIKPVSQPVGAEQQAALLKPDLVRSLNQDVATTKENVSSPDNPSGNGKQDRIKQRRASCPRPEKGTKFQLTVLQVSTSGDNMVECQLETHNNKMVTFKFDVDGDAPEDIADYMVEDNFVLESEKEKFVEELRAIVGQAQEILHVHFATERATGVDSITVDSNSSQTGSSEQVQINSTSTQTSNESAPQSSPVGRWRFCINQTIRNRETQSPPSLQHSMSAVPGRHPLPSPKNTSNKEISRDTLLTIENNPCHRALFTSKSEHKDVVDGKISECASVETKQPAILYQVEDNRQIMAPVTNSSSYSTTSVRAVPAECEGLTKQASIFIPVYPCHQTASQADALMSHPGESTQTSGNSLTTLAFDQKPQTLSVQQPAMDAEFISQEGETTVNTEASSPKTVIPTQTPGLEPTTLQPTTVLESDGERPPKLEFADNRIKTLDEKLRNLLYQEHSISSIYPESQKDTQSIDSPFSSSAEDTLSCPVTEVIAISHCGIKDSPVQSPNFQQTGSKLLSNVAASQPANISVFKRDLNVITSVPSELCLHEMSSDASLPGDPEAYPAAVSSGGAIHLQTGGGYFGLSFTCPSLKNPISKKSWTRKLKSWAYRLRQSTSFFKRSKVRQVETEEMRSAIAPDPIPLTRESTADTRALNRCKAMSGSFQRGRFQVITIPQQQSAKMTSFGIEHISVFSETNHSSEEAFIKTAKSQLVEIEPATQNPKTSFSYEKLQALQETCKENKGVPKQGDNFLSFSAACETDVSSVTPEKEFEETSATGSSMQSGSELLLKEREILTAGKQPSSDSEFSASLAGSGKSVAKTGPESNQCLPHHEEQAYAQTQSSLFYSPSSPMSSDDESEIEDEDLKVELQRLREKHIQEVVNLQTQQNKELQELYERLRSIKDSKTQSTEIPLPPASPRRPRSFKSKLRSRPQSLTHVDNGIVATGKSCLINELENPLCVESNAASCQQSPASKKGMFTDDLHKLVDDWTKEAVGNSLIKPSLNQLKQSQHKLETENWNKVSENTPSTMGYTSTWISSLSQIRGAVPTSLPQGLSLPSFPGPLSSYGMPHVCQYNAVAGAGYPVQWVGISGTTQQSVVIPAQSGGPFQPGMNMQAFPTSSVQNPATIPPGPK

[20] = target: Serine/threonine-protein kinase WNK3 (Homo sapiens) (UniProt Q9BYP7); details: at 10 µM

| SMILES | residual activity [1] | residual activity [2] | residual activity [3] | residual activity [4] | residual activity [5] | residual activity [6] | residual activity [7] | residual activity [8] | residual activity [9] | residual activity [10] | residual activity [11] | residual activity [12] | residual activity [13] | residual activity [14] | residual activity [15] | residual activity [16] | residual activity [17] | residual activity [18] | residual activity [19] | residual activity [20] |
| --- | --- | --- | --- | --- | --- | --- | --- | --- | --- | --- | --- | --- | --- | --- | --- | --- | --- | --- | --- | --- |
| CCn1cnc2c(Nc3cccc(Cl)c3)nc(N[C@@H]3CCCC[C@@H]3N)nc21 | 39% | 7% | 83% | 42% | 12% | 1% | 15% | 0% | 52% | 10% | 54% | 15% | 40% | 8% | 94% (inactive) | 48% | 88% (inactive) | 45% | 87% (inactive) | 56% |
| C[S+]([O-])c1ccc(-c2nc(-c3ccc(F)cc3)c(-c3ccncc3)[nH]2)cc1 (stereo not given) | 94% | 89% | 102% | 62% | 121% | 115% | 94% | 104% | 77% | 42% | 120% | 101% | 104% | 104% | 114% (inactive) | 96% | 117% (inactive) | 101% | 110% (inactive) | 100% |
| c1cc(-c2cnn3cc(-c4ccc(OCCN5CCCCC5)cc4)cnc23)ccn1 |  | 75% |  | 44% | 28% | 2% | 61% | 7% | 44% | 7% | 50% | 17% | 84% | 48% | 119% (inactive) |  |  |  |  |  |
| CC(C)[C@H](CO)Nc1nc(Nc2cccc(Cl)c2)c2ncn(C(C)C)c2n1 | 63% | 8% | 99% | 59% | 3% | 1% | 8% | 0% | 66% | 16% | 83% | 39% | 39% | 7% | 85% (inactive) | 30% | 91% (inactive) | 46% | 82% (inactive) | 51% |
| N/C(=N\[N+](=O)[O-])N/N=C\c1ccc(-c2cccc([N+](=O)[O-])c2)o1 |  |  | 90% | 92% | 91% | 91% |  |  |  | 80% |  |  | 92% | 88% |  |  |  |  |  |  |
| COc1cc(OC)c(/C=C2\C(=O)Nc3ccccc32)c(OC)c1 | 98% | 77% | 93% | 59% | 89% | 59% |  |  | 107% | 100% |  | 99% | 95% | 95% | 83% (inactive) | 32% | 89% (inactive) | 78% | 93% (inactive) | 83% |
| CCc1nc(-c2ccc(OC)cc2)[nH]c1-c1ccncc1 | 102% | 75% | 111% | 106% |  |  | 113% | 107% | 100% |  | 115% | 105% |  |  | 113% (inactive) | 101% | 112% (inactive) | 100% |  | 108% |
| COc1cc2ncnc(Nc3ccc(OCc4ccccc4)cc3)c2cc1OC | 107% | 67% | 106% | 78% | 69% | 72% | 93% | 122% | 97% | 57% | 102% | 93% | 104% | 69% | 112% (inactive) | 97% | 93% (inactive) | 55% | 95% (inactive) | 64% |
| O=C1NC(=O)c2c1c1c3ccccc3n3c1c1c2c2ccccc2n1C1CCC3O1 | 66% | 76% |  |  | 12% | 3% | 19% | 14% | 71% | 81% |  |  | 58% | 58% |  |  | 100% (inactive) | 99% | 94% (inactive) | 90% |
